An excerpt weighted towards active compounds, which were near 13% of everything screened.
HCV inhibitor – HCV inhibition; AID 651820; Potency, µM (series often up to 41.8 µM), most hits filed as inhibitors; Huh7.5.1 HCVcc-Cre infection, luciferase reporter, 44 h; 340,000 tested, 3.4% active; active = well fitted inhibition curve with a large enough effect; inconclusive = small, poorly fitted or top-dose-only effect, or another doubt; inactive = no such curve, though single readings can be large or run the other way
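After 44 h co-culture of compound, cells and HCVcc-Cre (~0.5 moi), substrate is added for 15 min at room temperature and luciferase measured over 15 sec. Cells were seeded at 1,000/well and pre-cultured 4 h.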
Shiga toxin inh – Shiga toxin inhibition; Vero cells, Shiga toxin protein synthesis inhibition reporter; inhibition, % at 38.7 µM; 290,000 tested, 9.2% active; AID 2315; in the data active = inhibition mostly above about 28%, no sharp cut-off; inactive = mostly below about 43%
FMDV antiviral – blocks foot and mouth disease virus. AID 1159524. Potency, µM (doses to about 57.9 µM), most hits filed as inhibitors. FMDV antiviral cell-based qHTS. 410,000 tested, 1.2% active; calls by dose curve; tested in HEK293T cells; note: read-out not given here; nearly all actives have a fitted effect of over 45% in size
Lassa entry inh – blocks Lassa virus binding to or entry into cells; Lassa virus pseudotype entry inhibition, cell reporter; Potency, µM (titrated, usually from 37.9 µM), most hits filed as inhibitors; 300,000 tested, 1.2% active; calls by dose curve; tested in HEK293 cells; note: nearly all actives have a fitted effect of over 50% in size
Marburg entry inh – inhibitors of Marburg virus binding or cell entry | Marburg virus pseudotyped entry inhibition, cell reporter | Potency, µM (top dose mostly 37.8 µM), most hits filed as inhibitors | 300,000 tested, 1.8% active; calls by dose curve; tested in HEK293 cells
CHX counter – counter-screen for Shiga toxin inhibitors: cycloheximide protein synthesis inhibition. cell reporter, cycloheximide protein synthesis inhibition counterscreen. max response, %. 300,000 tested, 12% active; in the data active = max response mostly above about 13%, no sharp cut-off; inactive = mostly below about 14%; note: read at 38.3 µM for the half of the compounds with a filed dose
Numbers stand for hits; n = inactive; u = inconclusive; x = no result shown; + = active, no number; [ ] = another dose, or the depositor's remark.

SMILES	HCV inhibitor	Shiga toxin inh	FMDV antiviral	Lassa entry inh	Marburg entry inh	CHX counter
COc1ccc(NC(=O)CSc2cn(CCNC(=O)c3ccc(OC)cc3)c3ccccc23)cc1	x	x	n	u	u	x
CC1(C)Nc2ccccc2C(=O)N1NC(=O)c1ccccc1	n	n	u	x	x	n
FC(F)(F)c1cc(CO[C@@H]2CCCN[C@@H]2c2ccccc2)cc(C(F)(F)F)c1	3.55µM	x	u	x	x	x
CCCC(C(=O)Nc1ccc(S(=O)(=O)Nc2ncccn2)cc1)c1ccccc1 (stereo not given)	n	n	n	n	n	n
Cc1ccc(NC(=O)CCC(=O)c2cccs2)c(Br)c1	n	115	n	n	n	36
CCN(CC)c1ccc(/C=N/NC(=O)c2cc3ccccc3[nH]2)cc1	u	n	n	x	x	20
CCCCOC(=O)Oc1ccc2c(=O)c(Oc3cccc(C)c3)coc2c1	n	n	n	n	u	35
NC(=O)c1ccccc1NC(=O)NC1CCCCC1	n	n	n	n	n	n
COc1ccc(Cl)cc1C(=O)Nc1ccc2c(c1)OCO2	11µM	87	n	n	n	44
Cc1ccc(-c2cc(C(F)(F)F)n3ncc(C(=O)N4CCCc5ccccc54)c3n2)cc1	n	n	x	n	n	n
O=C(NCC1CCCO1)c1ccc(NC(=O)c2cccc(Cl)c2)cc1 (stereo not given)	n	x	n	x	x	x
CN(c1ccc(C(=O)Nc2ccccn2)cc1)S(=O)(=O)c1ccccc1	n	90	n	n	n	32
Cc1cnc(C(=O)Nc2nnc(C3CC3)s2)cn1	n	n	n	n	n	31.9
CCOC(=O)c1sc(NC(=O)C2CCC2)cc1C	u	116	n	x	x	28
Cn1c(=O)cc(SCC(=O)N2CCC3(CC2)OCCO3)c2ccc(Cl)cc21	n	n	n	n	n	n
Cc1ccccc1Nc1nc(N)nc(CSCc2c(C)noc2C)n1	n	n	u	n	n	n
COc1ccc(/C(C)=N/Nc2nc3ccccc3n3cnnc23)cc1OC	u	40.2	n	n	n	19.1
O=C(Nc1cccc(F)c1)NC1(C(=O)N2CCC(O)CC2)CCCCC1	n	n	n	u	u	n
CCOC(=O)c1c(NC(=O)CSc2nc3ccccc3c(=O)n2-c2ccc(F)cc2)sc(C(C)=O)c1C	n	n	n	n	n	n
COc1cc(OC)c2c(=O)c(OC)c(-c3ccc(OC)c(OC)c3)oc2c1	1.12µM	n	n	x	x	n
COc1ccc(O)c(C(=O)c2cnn(C(=O)c3cccc(N(C)C)c3)c2)c1	n	x	n	n	n	x
Cc1cc(NC(=O)c2ccc3nccnc3c2)ccc1Br	u	x	n	n	u	x
Cc1cc(C)cc(-n2nnc(C(=O)NCc3ccco3)c2N)c1	n	n	n	n	n	n
COC(=O)c1ccc(C)cc1	n	x	n	x	x	x
CCN(CC)S(=O)(=O)c1ccc(NC(=O)CSc2nc3nc(C)cc(C)c3c(=O)[nH]2)cc1	n	x	n	n	u	x
SMILES	HCV inhibitor	Shiga toxin inh	FMDV antiviral	Lassa entry inh	Marburg entry inh	CHX counter
CCc1c(C)c(C#N)c2nc3ccccc3n2c1NC	n	n	n	n	n	n
O=c1[nH]c(CN(CCc2ccccc2)S(=O)(=O)c2ccc(Cl)cc2)nc2ccccc12	n	+	n	n	n	20.8
Cc1ccc(C)c(OCC(=O)OCC(=O)Nc2c(C)nn(-c3ccccc3)c2C)c1	n	x	n	n	n	x
O=C(CS(=O)(=O)c1ccccc1)Nc1nc(-c2ccc(F)cc2)cs1	n	n	u	x	x	n
CCN(C(=O)COC(=O)c1cccn1C)C1CCS(=O)(=O)C1 (stereo not given)	n	n	n	n	u	n
Cc1[nH]c2ccccc2c1/C=N/NC(=O)CNC(=O)c1cccs1	n	n	n	u	u	n
COc1cccc(OCc2cc(/C=N/NC(=O)c3ccn[nH]3)ccc2OC)c1	n	70.8	n	n	n	49.6
CCC(=O)Nc1ccc(S(=O)(=O)N2CCc3ccccc32)cc1	n	n	u	x	x	n
O=C(Nc1ccc(F)cc1F)c1csc(-c2ccccc2)n1	u	69.8	n	n	n	23.5
COc1ccc(C(=O)Nc2cnn(Cc3c(F)cccc3Cl)c2)cc1OC	13µM	n	n	x	x	12
CCc1c(C(=O)NNC(=O)Nc2ccc3c(c2)OCO3)csc1C	n	n	n	n	n	38.3
CC(=O)Nc1ccccc1NC(=O)C/C(C)=N/NC(=O)c1cccnc1	n	48	n	n	n	n
CCOC(=O)/C(C#N)=C\N(C)C	n	n	n	n	u	n
O=C(c1nn2c(C(F)(F)F)cc(-c3cccs3)nc2c1Br)N1CCCc2ccccc21	u	n	n	n	n	20.8
C=C1C(=O)O[C@H]2[C@H]1[C@@H](O)CC(=C)[C@@H]1CC(=O)[C@@H](C)[C@H]21	u	36	22µM	u	u	32
CCS(=O)(=O)c1ccc2oc(SCC(=O)c3c(N)n(C4CC4)c(=O)[nH]c3=O)nc2c1	n	x	u	x	x	x
Brc1ccccc1OCCCCCN1CCOCC1	u	135	n	x	n	29
Cc1ccccc1OCC(=O)NCCCNC(=O)c1ccccn1	n	n	n	n	u	n
Cc1ccc(S(=O)(=O)N(C)C)cc1NC(=S)Nc1cccc2ccccc12	n	n	n	n	n	n
COc1ccc(/C=N/NC(=O)c2ccn[nH]2)cc1CN1CCOCC1	n	n	n	n	n	n
CCOC(=O)C1(Cc2ccccc2Cl)CCN(Cc2csc(C(C)=O)c2)CC1	13µM	n	n	u	u	n
COc1ccc(/C=C/C(=O)c2ccoc2)cc1	n	89	n	n	n	42
COc1cccc(NC(=S)/C(=C(\[O-])c2ccc([N+](=O)[O-])cc2)[n+]2ccccc2)c1	n	66	n	x	x	24
COc1cccc(Nc2nc3ccccc3n2C(C)C)c1	u	n	n	n	n	n
O=C(Nc1cccnc1)Nc1cccc(F)c1	n	n	n	x	x	18.2
SMILES	HCV inhibitor	Shiga toxin inh	FMDV antiviral	Lassa entry inh	Marburg entry inh	CHX counter
O=C(O)c1ccc(N/N=C2/CCCc3ccccc32)cc1	n	59	n	x	x	33
CC(=O)c1cccc(-n2nnnc2SCC(=O)Nc2ccccc2N2CCCCC2)c1	14.1µM	n	u	u	11.2µM	n
N=c1c(C(=O)NCc2ccccc2)cc2c(=O)n3ccccc3nc2n1Cc1ccco1	7.9µM	n	n	n	11µM	n
O=C(NNc1cccc(Cl)n1)Nc1cccc(Cl)c1	n	n	n	n	n	n
C[C@@H]1CN([C@@H](C)CO)C(=O)CCCn2nncc2CO[C@H]1CN(C)C(=O)c1ccncc1	x	x	n	x	x	x
Cc1ccsc1CN(C(=O)COc1ccccc1Cl)C1CCS(=O)(=O)C1 (stereo not given)	x	x	n	n	n	x

Assay outcomes from PubChem BioAssay.
